From PubChem BioAssay
hcDAF-12 act: H. contortus DAF-12 nuclear receptor activators, primary screen, cell-based, luminescence, HEK293, lit1-tk-luc reporter. HEK293 hcDAF-12 lit1-tk-luc reporter; 0% DMSO, 100% Δ7-dafachronic acid. activation, % at 6.8 µM. 1.4% of 370,000 active;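 active = activation above the mean of all tested compounds plus 3 SD, cut at about 5.5% in these data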
hgDAF12 agonist: H. glycines DAF-12 receptor agonists, primary screen, cell-based, luminescence, HEK293, GAL4 fusion, UAS-luciferase. 1.8% of 370,000 active. Nuclear hormone receptor DAF-12 (Heterodera glycines), GAL4 fusion. activation, % at 6.8 µM. HEK293 GAL4-hgDAF12 UAS-luciferase reporter, agonist luminescence; normalized to butyrate control;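 active = activation above a cutoff set at the mean of all screened compounds plus 3 SD, cut at about 10% in these data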
DAX1 inh-1: DAX1 (NR0B1) inhibitors, primary screen, cell-based, HEK293, Gal4-DAX1, luciferase luminescence; Nuclear receptor subfamily 0 group B member 1 (Homo sapiens), P51843; HEK293 Gal4-DAX1 luciferase reporter; inhibition, % at 6.75 µM; 0.99% of 340,000 active; AID 504766, 2011;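 active = inhibition above the mean over all tested compounds plus 3 SD, cut at about 4.2% in these data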;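 also: inhibition shows as a rise in luminescence from relieved DAX1 repression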
Target sequence (P51843 207-470 limits assumed): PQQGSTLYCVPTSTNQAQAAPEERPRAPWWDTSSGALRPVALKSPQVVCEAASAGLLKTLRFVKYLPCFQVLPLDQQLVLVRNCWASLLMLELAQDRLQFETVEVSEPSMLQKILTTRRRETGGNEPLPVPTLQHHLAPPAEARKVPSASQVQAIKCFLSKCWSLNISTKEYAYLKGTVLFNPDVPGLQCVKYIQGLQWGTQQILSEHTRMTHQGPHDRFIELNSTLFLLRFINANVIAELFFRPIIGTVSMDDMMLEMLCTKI
DAX1 inh-2: DAX1 (NR0B1) inhibitors on StAR promoter, primary screen, cell-based, luminescence, SF-1 (NR5A1), full-length DAX-1 | HEK293T StAR-luciferase reporter, SF-1/DAX-1 repression relief | inhibition, % at 6.8 µM | 1.1% of 370,000 active | AID 652010, 2013;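 active = inhibition above the mean over all tested compounds plus 3 SD, cut at about 3.6% in these data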;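 also: higher inhibition means more luminescence from relief of DAX-1 repression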
ssDAF12 agonist: S. stercoralis DAF-12 nuclear receptor activators, primary screen, cell-based, luminescence, HEK293, GRIP1 co-expression, lit1-tk-luc; activation, % at 6.8 µM; Nuclear hormone receptor DAF-12 (Strongyloides stercoralis); AID 652126, 2013; 1% of 370,000 active; HEK293 ssDAF-12/GRIP1 lit1-tk-luc reporter; % of 3 µM dafachronic acid response;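 active = activation above the mean over all tested compounds plus 3 SD, cut at about 0.9% in these data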
hgDAF12 ag: H. glycines DAF-12 receptor agonists, confirmation, cell-based, luminescence, HEK293, GAL4-LBD fusion; HEK293 GAL4-hgDAF12 luciferase reporter, agonist mode; percent of butyrate response; 80% of 3,300 active; shares compounds with hgDAF12 agonist; activation, % at 6.8 µM;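 active = mean activation over triplicate wells above the hit cutoff derived from the earlier primary screen, cut at about 11% in these data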
LXR ag 2: LXR agonists, Gal4 luciferase reporter, confirmation, counter-screen for hgDAF-12 agonist project, cell-based, luminescence, HEK293, H. glycines campaign; shares compounds with hgDAF12 agonist; 24 h; activation, % at 6.8 µM; 3,300 tested, under 10 active; AID 743051, 2013;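 active = mean activation of the triplicate above a set limit carried over from the primary screen, none filed active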
Hits are given with their value. In the library only some 4.1% were active in any assay of this set; here they are far more common.

`Cc1ccc(OCc2nc3ccccc3[nH]2)cc1` gave hcDAF-12 act 6.0, hgDAF12 agonist 16, DAX1 inh-1 inactive, DAX1 inh-2 4.2, ssDAF12 agonist inactive, hgDAF12 ag 13 and LXR ag 2 inactive.
Screening COCCN1C[C@@H](CO)O[C@@H](n2cnc3c(N4CCN(CCO)CC4)ncnc32)C1 returned hcDAF-12 act inactive, hgDAF12 agonist inactive, DAX1 inh-2 inactive and ssDAF12 agonist inactive.
For Cc1ccc(C(=O)NCCc2ccc(F)cc2)s1 the results were hcDAF-12 act inactive, hgDAF12 agonist 17, DAX1 inh-1 inactive, DAX1 inh-2 inactive, ssDAF12 agonist inactive, hgDAF12 ag 17 and LXR ag 2 inactive.
COc1ccc2nc(NC(=O)c3ccccc3-c3ccccc3C(=O)O)sc2c1 was read as hcDAF-12 act inactive, hgDAF12 agonist inactive, DAX1 inh-1 inactive, DAX1 inh-2 inactive and ssDAF12 agonist inactive.
`COc1ccc(C2=Nc3ccccc3N(C(=O)Cc3cc(OC)cc(OC)c3)C2C(=O)NC(C)(C)C)cc1` (configuration not stated) gave hcDAF-12 act inactive, hgDAF12 agonist inactive, DAX1 inh-2 inactive and ssDAF12 agonist inactive.
O=C1C(C=NCCCN2CCCC2=O)=C(O)c2ccccc21 was read as hcDAF-12 act inactive, hgDAF12 agonist 19, DAX1 inh-1 inactive, DAX1 inh-2 inactive, ssDAF12 agonist inactive, hgDAF12 ag inactive and LXR ag 2 inactive.
For CC(=O)Nc1ccc(C(=O)Nc2nc(-c3ccccn3)cs2)cc1 the results were hcDAF-12 act inactive, hgDAF12 agonist inactive, DAX1 inh-1 inactive, DAX1 inh-2 inactive and ssDAF12 agonist inactive.
Screening CC(=O)Nc1cccc(/C(C)=N/NC(=O)c2cc(-c3ccncc3)nc3ccccc23)c1 returned hcDAF-12 act inactive, hgDAF12 agonist inactive, DAX1 inh-1 inactive, DAX1 inh-2 inactive and ssDAF12 agonist inactive.
Screening O=C(O)CCC(=O)Nc1ccccc1C(=O)NCCc1ccccc1 returned hcDAF-12 act 5.9, hgDAF12 agonist 19.2, DAX1 inh-1 inactive, DAX1 inh-2 inactive, ssDAF12 agonist inactive, hgDAF12 ag inactive and LXR ag 2 inactive.
`COc1ccccc1-c1cc(C(=O)N2CCOCC2)no1` gave hcDAF-12 act inactive, hgDAF12 agonist 17, DAX1 inh-1 inactive, DAX1 inh-2 inactive, ssDAF12 agonist inactive, hgDAF12 ag 12 and LXR ag 2 inactive.
Screening O=C(CC(C(=O)O)c1ccc(Cl)cc1)c1ccc(Cl)c(Cl)c1 (configuration not stated) returned hcDAF-12 act inactive, hgDAF12 agonist inactive, DAX1 inh-1 inactive, DAX1 inh-2 inactive and ssDAF12 agonist inactive.
For Cn1ccc2cc(OCc3ccccc3)ccc21 the results were hcDAF-12 act inactive, hgDAF12 agonist 22.1, DAX1 inh-1 inactive, DAX1 inh-2 4.2, ssDAF12 agonist 1.4, hgDAF12 ag 15.1 and LXR ag 2 inactive.
O=C(C=C1SCCS1)/C=C/c1ccco1 was read as hcDAF-12 act inactive, hgDAF12 agonist 14.8, DAX1 inh-1 inactive, DAX1 inh-2 3.7, ssDAF12 agonist inactive, hgDAF12 ag 14.3 and LXR ag 2 inactive.
Cc1noc(C(=O)Nc2ccc(C#N)cc2)c1Cl was read as hcDAF-12 act inactive, hgDAF12 agonist inactive, DAX1 inh-1 inactive, DAX1 inh-2 inactive and ssDAF12 agonist inactive.
`O=C(NNC(=S)Nc1cccc2ccccc12)c1cccc(Br)c1` gave hcDAF-12 act inactive, hgDAF12 agonist inactive, DAX1 inh-1 inactive, DAX1 inh-2 inactive and ssDAF12 agonist inactive.
For CCCNC(=O)C1CC(=O)N(c2ccc(OCc3ccc(Cl)cc3)cc2)C1 (configuration not stated) the results were hcDAF-12 act inactive, hgDAF12 agonist 15, DAX1 inh-1 inactive, DAX1 inh-2 inactive, ssDAF12 agonist inactive, hgDAF12 ag 16 and LXR ag 2 inactive.
For CC(C)N=C1NN=C(c2ccc(Cl)c(Cl)c2)CS1 the results were hcDAF-12 act inactive, hgDAF12 agonist 19, DAX1 inh-2 inactive, ssDAF12 agonist inactive, hgDAF12 ag 19 and LXR ag 2 inactive.
Cc1cccc(NC(=O)c2ccc3c(c2)OCCO3)n1 was read as DAX1 inh-1 inactive.
